Experimental findings from PubChem BioAssay (NCI) are described below.

Compounds without any hit were thinned out: in the full panel of roughly 83,000, 20% have a hit.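 Values shown are percent growth following 48 h exposure of cells in 96-well plates to a single concentration of compound; below 10 was considered active.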 The source made the active and inactive calls.

One experiment deals with M14 melanoma. Kind of experiment: NCI-60 one-dose screen, 48 h (100 = growth as untreated, 0 = no growth, -100 = all killed). Particulars: 10 µM.
On to `O=C(N/N=C/c1cc2ccccc2c2ccccc12)c1cc(O)c(O)c(O)c1`, for which the growth is 61% (inactive).
On the same count and under the same terms, to `COc1ccc(-c2nn(-c3cccc(NC(=O)c4cc(C(F)(F)F)cc(C(F)(F)F)c4)c3)cc2-c2ccncc2)cc1Cl` belongs 64% (inactive); to `O=S(=O)(NCCCNc1nccc(-c2c(-c3ccc(F)cc3)nc3sccn23)n1)c1ccc(F)cc1`, 44.4% (inactive); to `COc1ccc(-c2nn(-c3cccc(NC(=O)c4ccc(N5CCOCC5)c(C(F)(F)F)c4)c3)cc2-c2ccncc2)cc1Cl`, 65% (inactive).
`CCCCCCN1CCN(Cc2ccc(N(CC)CC)cc2)C(=O)C1=O`: the growth is 9.15% (active).
On to `COc1ccc(Oc2nc(NC3CCCC3)nc(Sc3ccc(OC)cc3)n2)cc1`, for which the growth is 87.6% (inactive).
Still for that read-out and setting: the figure for `COc1ccc(-c2nn(-c3cccc(NC(=O)Nc4cccc(C(F)(F)F)c4)c3)cc2-c2ccncc2)cc1Cl` is 4.56% (active).
Consider `COc1ccc(-c2nn(-c3cccc(NC(=O)Nc4ccccc4)c3)cc2-c2ccncc2)cc1Cl`, for which the growth was 9.94% (active).
Regarding `CCOC(=O)c1ccoc1`, the growth is 106% (inactive).
For `COc1ccc(/C=C/C(C)=N/OCC(=O)O)cc1`, the growth was 100% (inactive).
The same measure, in the same setting: the figure for `CN(C)Cc1cn(-c2ncc(-c3ccc(C(F)(F)F)cc3)c(NC3CCCCCC3)n2)nn1` is 84.5% (inactive); for `COc1cccc(C(=O)Nc2ccc(CN3CCc4nc5cc(OC)c(OC)cc5cc43)cc2)c1` it is 38.1% (inactive); for `O=[N+]([O-])c1cccc(-c2ncc(-c3ccc(Cl)cc3Cl)[nH]2)c1` it is 5.51% (active).
On the same count and under the same terms, to `CCN(CC)CCSCCN(CC)CC` belongs 111% (inactive); to `COc1ccc([N+](=O)[O-])c(C(=O)O)c1`, 100% (inactive).
Still for that read-out and setting: to `CNc1ncc(-c2ccc(C(F)(F)F)cc2)c(NC2CCCCCC2)n1` belongs 93.9% (inactive); to `CN(C)c1ccc(/C=C/C=N/NC(=O)c2cc(O)c(O)c(O)c2)cc1`, 96.9% (inactive); to `O=C(Nc1cccc(-n2cc(-c3ccncc3)c(-c3ccc(O)c(Cl)c3)n2)c1)c1ccc(N2CCOCC2)c(C(F)(F)F)c1`, 36.8% (inactive).
As to `Cc1ccc(CC#N)cc1C`, the growth was 96.9% (inactive).
Regarding `O=c1oc2cc(OS(=O)(=O)c3ccccc3)ccc2c2c1CCCCC2`, the growth was 70.2% (inactive).
For the compound `CCOC(=O)C(NC(=O)C(Cl)Cl)C(O)c1ccccc1` (stereo unspecified), the growth is 92.6% (inactive).
Take `C/C(N)=C(\C#N)C(=O)c1ccccc1`: the growth is 110% (inactive).
`Nc1ncnc2[nH]c(=O)[nH]c12`: the growth was 94.6% (inactive).
Turning to `COc1ccc(-c2nn(-c3cccc(NC(=O)c4cccc(C(F)(F)F)c4)c3)cc2-c2ccncc2)cc1Cl`, the growth is 7.66% (active).
On the same count and under the same terms, the figure for `O=C1CC[C@@H]2CCCC[C@@H]2C1` is 101% (inactive); for `Cc1ccc(S(=O)(=O)OCCN(CCOS(=O)(=O)c2ccc(C)cc2)c2c[nH]c(=O)[nH]c2=O)cc1` it is 105% (inactive).
Same read-out and setting: the figure for `FC(F)(F)c1ccc(-c2cnc(-n3cc(COCCN4CCCCC4)nn3)nc2NC2CCCCCC2)cc1` is -87.6% (active).

A further experiment concerns HCT-15 colon. The experiment is described as above. The following applies: 10 µM.
With `O=S(=O)(NCCCNc1nccc(-c2c(-c3ccc(F)cc3)nc3sccn23)n1)c1ccc2ccccc2c1`, the growth is 35.1% (inactive).
For `O=C(Nc1cccc(-n2cc(-c3ccncc3)c(-c3ccc(O)c(Cl)c3)n2)c1)c1ccc(Cl)c(Cl)c1`, the growth was 24% (inactive).
The same measure, in the same setting: the figure for `Cc1ccc(C)c(C(O)(c2cc(C)ccc2C)C2(O)CCCCC2)c1` is 94.5% (inactive).
As for `O=C(/C=C/c1cc2ccccc2[nH]c1=O)c1ccc2c(c1)OCO2`, the growth is 97.6% (inactive).
As for `O=C(Nc1cccc(-n2cc(-c3ccncc3)c(-c3ccc(O)c(Cl)c3)n2)c1)Nc1ccc(Cl)c(Cl)c1`, the growth was 14.1% (inactive).
Still for that read-out and setting: to `O=C(Nc1ccc(OS(=O)(=O)c2ccccc2)cc1)C12CC3CC(CC(C3)C1)C2` belongs 29.9% (inactive).
Regarding `COc1ccc(-c2nn(-c3cccc(NC(=O)Nc4ccc(Cl)c(C(F)(F)F)c4)c3)cc2-c2ccncc2)cc1Cl`, the growth was 16.3% (inactive).
Still for that read-out and setting: to `COc1ccc(-c2nn(-c3cccc(NC(=O)c4ccc(Cl)c(Cl)c4)c3)cc2-c2ccncc2)cc1Cl` belongs 75.2% (inactive).
The same measure, in the same setting: to `CCOC(=O)CCC(NC(=O)c1ccc(N)cc1)C(=O)OCC` (stereo unspecified) belongs 98.7% (inactive); to `O=C(Nc1ccccc1)Nc1cccc(-n2cc(-c3ccncc3)c(-c3ccc(O)c(Cl)c3)n2)c1`, 24.7% (inactive).
Take `O=S(=O)(NCCNc1nccc(-c2c(-c3ccc(F)cc3)nc3sccn23)n1)c1ccc2ccccc2c1`: the growth is 76.4% (inactive).
Same read-out and setting: to `O=C(Nc1cccc(-n2cc(-c3ccncc3)c(-c3ccc(O)c(Cl)c3)n2)c1)c1cc(C(F)(F)F)cc(C(F)(F)F)c1` belongs 44.9% (inactive); to `O=C(N/N=C/c1cc2ccccc2c2ccccc12)c1cc(O)c(O)c(O)c1`, 60% (inactive).
On to `COc1ccc(-c2nn(-c3cccc(NC(=O)c4cc(C(F)(F)F)cc(C(F)(F)F)c4)c3)cc2-c2ccncc2)cc1Cl`, for which the growth was 73.7% (inactive).
As to `O=S(=O)(NCCCNc1nccc(-c2c(-c3ccc(F)cc3)nc3sccn23)n1)c1ccc(F)cc1`, the growth is 38.4% (inactive).
Regarding `COc1ccc(-c2nn(-c3cccc(NC(=O)c4ccc(N5CCOCC5)c(C(F)(F)F)c4)c3)cc2-c2ccncc2)cc1Cl`, the growth was 53.5% (inactive).
Regarding `CCCCCCN1CCN(Cc2ccc(N(CC)CC)cc2)C(=O)C1=O`, the growth was 41.5% (inactive).
On the same count and under the same terms, to `COc1ccc(Oc2nc(NC3CCCC3)nc(Sc3ccc(OC)cc3)n2)cc1` belongs 43.9% (inactive); to `COc1ccc(-c2nn(-c3cccc(NC(=O)Nc4cccc(C(F)(F)F)c4)c3)cc2-c2ccncc2)cc1Cl`, 23.5% (inactive); to `COc1ccc(-c2nn(-c3cccc(NC(=O)Nc4ccccc4)c3)cc2-c2ccncc2)cc1Cl`, 16.6% (inactive).
With `CCOC(=O)c1ccoc1`, the growth is 97% (inactive).
Same read-out and setting: to `COc1ccc(/C=C/C(C)=N/OCC(=O)O)cc1` belongs 102% (inactive); to `CN(C)Cc1cn(-c2ncc(-c3ccc(C(F)(F)F)cc3)c(NC3CCCCCC3)n2)nn1`, 94.1% (inactive); to `COc1cccc(C(=O)Nc2ccc(CN3CCc4nc5cc(OC)c(OC)cc5cc43)cc2)c1`, 47.7% (inactive).
With `O=[N+]([O-])c1cccc(-c2ncc(-c3ccc(Cl)cc3Cl)[nH]2)c1`, the growth is -89.7% (active).
With `CCN(CC)CCSCCN(CC)CC`, the growth was 97.9% (inactive).
As for `COc1ccc([N+](=O)[O-])c(C(=O)O)c1`, the growth is 98.5% (inactive).
On to `CNc1ncc(-c2ccc(C(F)(F)F)cc2)c(NC2CCCCCC2)n1`, for which the growth was 81.5% (inactive).
On the same count and under the same terms, to `CN(C)c1ccc(/C=C/C=N/NC(=O)c2cc(O)c(O)c(O)c2)cc1` belongs 94.2% (inactive); to `O=C(Nc1cccc(-n2cc(-c3ccncc3)c(-c3ccc(O)c(Cl)c3)n2)c1)c1ccc(N2CCOCC2)c(C(F)(F)F)c1`, 16.6% (inactive).
Same read-out and setting: the figure for `Cc1ccc(CC#N)cc1C` is 95.4% (inactive).
As to `O=c1oc2cc(OS(=O)(=O)c3ccccc3)ccc2c2c1CCCCC2`, the growth was 42.2% (inactive).
Still for that read-out and setting: to `CCOC(=O)C(NC(=O)C(Cl)Cl)C(O)c1ccccc1` (stereo unspecified) belongs 117% (inactive).
On the same count and under the same terms, the figure for `C/C(N)=C(\C#N)C(=O)c1ccccc1` is 98.2% (inactive); for `Nc1ncnc2[nH]c(=O)[nH]c12` it is 96.3% (inactive).
For the compound `COc1ccc(-c2nn(-c3cccc(NC(=O)c4cccc(C(F)(F)F)c4)c3)cc2-c2ccncc2)cc1Cl`, the growth was 26.9% (inactive).
On the same count and under the same terms, to `O=C1CC[C@@H]2CCCC[C@@H]2C1` belongs 113% (inactive); to `Cc1ccc(S(=O)(=O)OCCN(CCOS(=O)(=O)c2ccc(C)cc2)c2c[nH]c(=O)[nH]c2=O)cc1`, 99.7% (inactive); to `FC(F)(F)c1ccc(-c2cnc(-n3cc(COCCN4CCCCC4)nn3)nc2NC2CCCCCC2)cc1`, 3.73% (active).
